Measurements from PubChem BioAssay (NCATS).
Inconclusive results are not listed. Activity calls are given as the source filed them. Unless noted, calls follow the shape of the dose curve; as a rule, active = well fitted curve in the direction sought with a large enough effect; inconclusive = small, poorly fitted or top-dose-only effect, or another doubt; inactive = no such curve, though single readings can be large; an effect the other way counts as inactive or inconclusive.

How the values were obtained:
[1] = target: D(1A) dopamine receptor (Homo sapiens) (UniProt P21728); test: HTS Assay for Allosteric Agonists of the Human D1 Dopamine Receptor: Primary Screen for Agonists (AID 488981); conditions: Inducible HEK293 T-REx D1 cells, calcium-flux fluorescence, 180 s kinetic; series mostly up to 41.8 µM
D(1A) dopamine receptor (Homo sapiens), sequence (P21728 whole entry, looked up): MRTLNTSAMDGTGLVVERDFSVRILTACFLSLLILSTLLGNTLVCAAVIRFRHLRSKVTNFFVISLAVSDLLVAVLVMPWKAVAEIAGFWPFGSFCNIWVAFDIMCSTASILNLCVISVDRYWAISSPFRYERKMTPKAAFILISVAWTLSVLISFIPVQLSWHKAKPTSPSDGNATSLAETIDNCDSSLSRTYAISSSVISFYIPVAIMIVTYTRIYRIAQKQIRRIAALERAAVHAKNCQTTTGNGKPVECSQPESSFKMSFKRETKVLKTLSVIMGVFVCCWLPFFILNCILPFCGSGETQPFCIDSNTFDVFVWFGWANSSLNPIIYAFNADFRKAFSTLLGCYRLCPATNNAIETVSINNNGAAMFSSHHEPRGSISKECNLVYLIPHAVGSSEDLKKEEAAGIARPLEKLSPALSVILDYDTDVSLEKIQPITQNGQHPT
Method in brief: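 Tetracycline-induced HEK293 T-REx cells force-coupled to calcium signalling were incubated overnight at 30 C and dye-loaded at room temperature. Calcium flux over 180 s after compound addition flagged agonists; a further 180 s read after EC20 dopamine flagged potentiators.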

[2] = target: D(1A) dopamine receptor (Homo sapiens) (UniProt P21728); test: HTS Assay for Allosteric Agonists of the Human D1 Dopamine Receptor: Primary Screen for Antagonists (AID 488983); conditions: D1 receptor cell assay, antagonist mode, qHTS titration; series mostly up to 41.8 µM;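 also: calcium flux response to an EC80 dopamine challenge measured with no-wash dye; nearly all actives have a fitted effect of over 65% in size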
Method in brief: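 Cells are induced with tetracycline and incubated overnight at 30 C, then loaded with calcium dye for 30 to 90 minutes at room temperature. Compound addition is followed by a 180 s read, then an EC80 dopamine addition and another 180 s read.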

[3] = Validation screen for small molecules that induce genotoxicity in human embryonic kidney (HEK293T) cells expressing luciferase-tagged ELG1 (AID 493106); conditions: luminescence; series mostly up to 46.1 µM
Method in brief: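 Luminescence from an ELG1-luciferase fusion serves as the read-out, rising when genetic stress elevates ELG1 protein. HEK293T reporter cells (2,000 per well) received 23 nL compound, incubated 16 hr at 37 °C, then ONE-Glo for 30 min at room temperature.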

[4] = target: ATPase family AAA domain-containing protein 5 (Homo sapiens) (UniProt Q96QE3); test: Validation screen for small molecules that inhibit ELG1-dependent DNA repair in human embryonic kidney (HEK293T) cells expressing luciferase-tagged ELG1 (AID 493107); conditions: HEK293T ELG1-luciferase level, luminescence, 5-fluorouridine co-treatment, 16 h; series mostly up to 46.1 µM; also: nearly all actives have a fitted effect of over 70% in size; also: potency is read from the fitted curve at half-maximal effect
ATPase family AAA domain-containing protein 5 (Homo sapiens), sequence (Q96QE3 whole entry, looked up, the tested form may be a part): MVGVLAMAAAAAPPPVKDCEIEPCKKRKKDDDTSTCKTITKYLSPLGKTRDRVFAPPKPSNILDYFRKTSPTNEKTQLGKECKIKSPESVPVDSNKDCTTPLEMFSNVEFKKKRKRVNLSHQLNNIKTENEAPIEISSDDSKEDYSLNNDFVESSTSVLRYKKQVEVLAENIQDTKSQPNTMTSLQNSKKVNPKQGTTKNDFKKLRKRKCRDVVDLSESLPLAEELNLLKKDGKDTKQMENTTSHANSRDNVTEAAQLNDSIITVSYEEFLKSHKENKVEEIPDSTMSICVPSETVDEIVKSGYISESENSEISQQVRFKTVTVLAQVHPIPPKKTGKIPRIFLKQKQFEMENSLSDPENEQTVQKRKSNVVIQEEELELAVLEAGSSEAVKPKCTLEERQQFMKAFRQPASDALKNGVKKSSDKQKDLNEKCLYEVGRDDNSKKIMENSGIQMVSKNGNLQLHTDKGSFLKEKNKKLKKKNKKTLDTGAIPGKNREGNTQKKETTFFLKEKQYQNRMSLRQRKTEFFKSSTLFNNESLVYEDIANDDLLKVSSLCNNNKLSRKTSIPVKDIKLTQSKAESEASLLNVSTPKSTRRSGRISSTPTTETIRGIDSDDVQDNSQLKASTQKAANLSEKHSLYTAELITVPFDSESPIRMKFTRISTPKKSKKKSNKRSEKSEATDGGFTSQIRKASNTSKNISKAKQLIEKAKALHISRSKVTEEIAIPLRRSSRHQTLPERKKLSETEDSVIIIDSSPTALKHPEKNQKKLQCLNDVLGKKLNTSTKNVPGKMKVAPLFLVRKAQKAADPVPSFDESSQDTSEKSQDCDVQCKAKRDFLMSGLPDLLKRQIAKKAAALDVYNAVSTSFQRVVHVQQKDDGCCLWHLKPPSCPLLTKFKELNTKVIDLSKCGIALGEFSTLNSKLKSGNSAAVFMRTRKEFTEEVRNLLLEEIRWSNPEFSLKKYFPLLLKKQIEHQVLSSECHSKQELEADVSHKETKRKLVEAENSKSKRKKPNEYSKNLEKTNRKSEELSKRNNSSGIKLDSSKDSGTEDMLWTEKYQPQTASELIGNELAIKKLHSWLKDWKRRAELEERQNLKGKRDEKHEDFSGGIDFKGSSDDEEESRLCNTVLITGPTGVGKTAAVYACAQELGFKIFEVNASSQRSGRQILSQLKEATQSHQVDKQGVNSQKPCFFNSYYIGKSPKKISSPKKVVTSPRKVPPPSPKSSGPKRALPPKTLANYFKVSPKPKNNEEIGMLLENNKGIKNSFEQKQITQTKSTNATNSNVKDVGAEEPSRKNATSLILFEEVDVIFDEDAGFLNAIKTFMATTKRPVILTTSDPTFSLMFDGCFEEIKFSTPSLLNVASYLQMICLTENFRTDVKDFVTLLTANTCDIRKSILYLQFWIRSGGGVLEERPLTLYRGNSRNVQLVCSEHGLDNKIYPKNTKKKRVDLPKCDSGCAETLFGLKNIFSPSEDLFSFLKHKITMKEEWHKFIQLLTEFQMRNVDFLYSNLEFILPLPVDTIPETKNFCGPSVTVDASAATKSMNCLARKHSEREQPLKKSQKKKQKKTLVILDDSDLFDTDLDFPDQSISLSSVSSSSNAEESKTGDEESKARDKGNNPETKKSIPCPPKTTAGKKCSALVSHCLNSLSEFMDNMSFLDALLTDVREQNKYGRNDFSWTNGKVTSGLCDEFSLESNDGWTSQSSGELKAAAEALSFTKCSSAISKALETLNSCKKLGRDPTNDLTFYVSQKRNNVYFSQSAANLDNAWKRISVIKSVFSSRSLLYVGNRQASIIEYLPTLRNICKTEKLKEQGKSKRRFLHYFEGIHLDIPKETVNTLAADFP
Method in brief: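 Luminescence from ONE-Glo, developed 30 min at room temperature, served as read-out of ELG1-luciferase levels. Beforehand, reporter HEK293T cells received 5-fluorouridine plus test compound for 16 hr at 37 °C.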

[5] = Nrf2 qHTS screen for inhibitors: Validation (AID 493153; active = well fitted inhibition curve with a large enough effect in the main read-out, with a control signal flat, not every such curve was filed as active); conditions: A549 ARE-Fluc reporter, 18-24 h; Potency: luciferase luminescence; viability change: measured here: cytotoxicity max response; luciferase luminescence, at 46.1 µM (top of the series)
Method in brief: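 Luminescence from an ARE-firefly luciferase reporter in A549 cells gives Nrf2 inhibition; an earlier CellTiter-Fluor fluorescent read flags cytotoxicity. Cells in 5% FBS OPTI-MEM received compound dilution series for 18-24 h at 37°C.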

[6] = qHTS for Inhibitors of Cell Surface uPA Generation: Validation Assay (AID 493164); conditions: mouse cells, plasminogen activation; series mostly up to 38.3 µM
Method in brief: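 RAW 264.7 cells (4000/well) were plated overnight, then exposed for 18 h at 37 C, 5% CO2 to compounds in a 7-point 1:5 titration (2.45 nM–38.3 uM final). Intracellular ATP was read by ATP-Lite luminescence.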

[7] = target: Peptidyl-prolyl cis-trans isomerase NIMA-interacting 1 (Homo sapiens) (UniProt Q13526); test: qHTS Validation Assay to Find Inhibitors of Pin1 (AID 504536; active = well fitted inhibition curve with a large enough effect in the polarisation, with a control signal flat, not every such curve was filed as active; the % refers to the polarisation); conditions: Pin1 fluorescence polarization peptide binding assay; series mostly up to 57.5 µM
Peptidyl-prolyl cis-trans isomerase NIMA-interacting 1 (Homo sapiens), sequence (Q13526 whole entry, looked up): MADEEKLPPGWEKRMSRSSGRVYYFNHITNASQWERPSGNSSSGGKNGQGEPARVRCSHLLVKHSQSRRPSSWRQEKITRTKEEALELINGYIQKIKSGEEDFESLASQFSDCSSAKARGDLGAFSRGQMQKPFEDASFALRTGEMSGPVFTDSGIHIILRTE
Method in brief: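 Fluorescence polarization competition: compounds (titration) displace HiFluor-488-labeled Pin1-1b peptide from Pin1 (0.3 uM final) in pH 7.5 HEPES buffer with DTT, 10 min at room temperature; %Activity normalized to no-enzyme wells, curves fitted.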

[8] = target: Phosphoglycerate kinase, glycosomal (Trypanosoma brucei brucei) (UniProt P07378); test: qHTS Validation Assay to Find Inhibitors of Phosphoglycerate Kinase (AID 504547); conditions: enzymatic PGK inhibition, coupled luminescence read-out; series mostly up to 57.5 µM; also: potency is read from the fitted curve at half-maximal effect
Phosphoglycerate kinase, glycosomal (Trypanosoma brucei brucei), sequence (P07378 whole entry, looked up): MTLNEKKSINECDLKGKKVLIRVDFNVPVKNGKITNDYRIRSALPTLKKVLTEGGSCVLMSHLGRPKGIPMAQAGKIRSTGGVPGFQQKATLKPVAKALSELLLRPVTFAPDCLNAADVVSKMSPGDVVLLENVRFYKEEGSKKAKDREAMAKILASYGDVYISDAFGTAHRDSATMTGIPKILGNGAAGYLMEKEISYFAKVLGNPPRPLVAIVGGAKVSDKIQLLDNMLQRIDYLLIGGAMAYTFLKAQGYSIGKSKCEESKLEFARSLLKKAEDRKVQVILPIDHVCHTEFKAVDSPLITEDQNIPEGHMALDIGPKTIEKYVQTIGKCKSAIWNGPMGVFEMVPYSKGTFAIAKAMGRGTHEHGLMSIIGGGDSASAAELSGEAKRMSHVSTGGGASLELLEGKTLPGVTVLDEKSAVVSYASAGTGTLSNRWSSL
Method in brief: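 Substrate/PGK mix plus compound; reaction started with GAPDH (100nM final) to form 1,3-BPG; 60 min RT; Kinase-Glo Plus 10 min; luminescence. TEA 100mM pH 7.6, MgCl2 5mM, Tween-20 0.01%.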

[9] = target: phosphoglycerate mutase (Leishmania major) (UniProt Q4Q090); test: qHTS Validation Assay to Find Inhibitors of Phosphoglycerate Mutase (AID 504548); conditions: biochemical enzyme activity; series mostly up to 57.5 µM
phosphoglycerate mutase (Leishmania major), sequence (Q4Q090 1-553): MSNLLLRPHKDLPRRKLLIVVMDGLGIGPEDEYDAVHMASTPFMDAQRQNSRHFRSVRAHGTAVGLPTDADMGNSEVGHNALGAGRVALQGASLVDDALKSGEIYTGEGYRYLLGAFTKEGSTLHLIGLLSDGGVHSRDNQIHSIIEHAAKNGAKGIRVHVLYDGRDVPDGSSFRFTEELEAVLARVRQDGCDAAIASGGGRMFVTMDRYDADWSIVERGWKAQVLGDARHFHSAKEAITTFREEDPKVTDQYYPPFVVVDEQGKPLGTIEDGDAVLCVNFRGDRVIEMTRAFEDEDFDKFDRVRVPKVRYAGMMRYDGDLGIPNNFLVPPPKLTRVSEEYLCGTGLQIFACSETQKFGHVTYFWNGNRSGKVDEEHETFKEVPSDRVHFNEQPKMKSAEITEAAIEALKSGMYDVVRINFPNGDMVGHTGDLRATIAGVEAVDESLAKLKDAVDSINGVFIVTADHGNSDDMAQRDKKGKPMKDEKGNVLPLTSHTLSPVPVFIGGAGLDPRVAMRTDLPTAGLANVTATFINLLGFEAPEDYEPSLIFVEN
Method in brief: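 Lm PGAM 1.25nM final; 100 mM TEA pH 7.6, 5 mM MgCl2, 0.01% Tween-20; 45 min RT; Kinase-GloPlus, 10 min; end-point luminescence. Enzyme-free wells as negative controls.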

[10] = Inducers of the Endoplasmic Reticulum Stress Response (ERSR) in human glioma: Validation (AID 504836); conditions: human glioma cells, ER stress response reporter; series mostly up to 38.3 µM
Method in brief: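 Stably transfected U87-MG human glioma cells carrying a GRP78-based luminescent sensor were seeded at 1000 cells/well, pin-dosed with compounds and incubated 16 h. Luciferase reagent was then added, and end-point luminescence was read after 10 min at room temperature.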

[11] = target: Ubiquitin carboxyl-terminal hydrolase 1 (Homo sapiens) (UniProt O94782); test: Inhibitors of USP1/UAF1: Pilot qHTS (AID 504865); conditions: purified USP1/UAF1, Ub-rhodamine cleavage fluorescence; series mostly up to 114 µM;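 also: rhodamine fluorescence freed from ubiquitin-rhodamine substrate followed over time; top concentration of the series differs between compounds; nearly all actives have a fitted effect of over 35% in size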
Ubiquitin carboxyl-terminal hydrolase 1 (Homo sapiens), sequence (O94782 whole entry, looked up): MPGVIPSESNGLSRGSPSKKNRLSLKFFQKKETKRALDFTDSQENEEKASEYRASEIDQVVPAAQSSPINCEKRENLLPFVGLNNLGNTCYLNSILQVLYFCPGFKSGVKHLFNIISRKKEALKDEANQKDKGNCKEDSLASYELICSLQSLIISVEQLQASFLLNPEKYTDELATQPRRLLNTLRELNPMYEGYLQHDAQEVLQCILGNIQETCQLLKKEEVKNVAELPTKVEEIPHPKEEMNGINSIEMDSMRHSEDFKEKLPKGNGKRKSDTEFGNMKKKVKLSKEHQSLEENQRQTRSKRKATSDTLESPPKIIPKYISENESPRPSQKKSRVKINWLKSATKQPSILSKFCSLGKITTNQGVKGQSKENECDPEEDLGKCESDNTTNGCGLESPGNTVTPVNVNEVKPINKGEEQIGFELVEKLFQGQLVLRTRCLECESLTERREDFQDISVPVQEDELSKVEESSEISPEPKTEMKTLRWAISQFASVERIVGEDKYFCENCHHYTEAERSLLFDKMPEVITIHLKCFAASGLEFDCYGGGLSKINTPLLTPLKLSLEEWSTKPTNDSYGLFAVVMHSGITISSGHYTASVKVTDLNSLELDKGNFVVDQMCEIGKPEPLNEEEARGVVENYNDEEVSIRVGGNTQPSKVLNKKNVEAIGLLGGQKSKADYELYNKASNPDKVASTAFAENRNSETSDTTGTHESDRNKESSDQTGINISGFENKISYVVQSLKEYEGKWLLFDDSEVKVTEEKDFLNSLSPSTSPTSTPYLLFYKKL
Method in brief: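 1nM USP1/UAF1 + cpd, 15 min RT; start w/ Ub-Rho 150nM final; kinetic FL 480/540 nm, 6 reads q60 s. Buffer 50mM HEPES pH 7.8, 0.5mM EDTA, 1mM TCEP, 0.01% Tween-20, 0.1 mg/ml BSA.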

[12] = qHTS for Inhibitors of ATXN expression: Validation of Cytotoxic Assay (AID 588349); conditions: cytotoxicity counter-screen for ATXN expression inhibitors, cell viability; series mostly up to 57.1 µM
Method in brief: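 Read-out: ATP-based luminescence (CellTiter Glo) reflecting viability of HEK293 cells after 72 hr incubation at 37 degrees C with a concentration series of each compound.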

[13] = target: ATP-dependent 6-phosphofructokinase (Trypanosoma brucei brucei) (UniProt O15648); test: qHTS Assay to Find Inhibitors of T. brucei phosphofructokinase: hit validation (AID 492961);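 also: luminescence reports ADP formed as PFK phosphorylates fructose-6-phosphate with ATP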; conditions: T. brucei PFK, ADP-Glo luminescence; series mostly up to 51.4 µM
ATP-dependent 6-phosphofructokinase (Trypanosoma brucei brucei), sequence (O15648 whole entry, looked up): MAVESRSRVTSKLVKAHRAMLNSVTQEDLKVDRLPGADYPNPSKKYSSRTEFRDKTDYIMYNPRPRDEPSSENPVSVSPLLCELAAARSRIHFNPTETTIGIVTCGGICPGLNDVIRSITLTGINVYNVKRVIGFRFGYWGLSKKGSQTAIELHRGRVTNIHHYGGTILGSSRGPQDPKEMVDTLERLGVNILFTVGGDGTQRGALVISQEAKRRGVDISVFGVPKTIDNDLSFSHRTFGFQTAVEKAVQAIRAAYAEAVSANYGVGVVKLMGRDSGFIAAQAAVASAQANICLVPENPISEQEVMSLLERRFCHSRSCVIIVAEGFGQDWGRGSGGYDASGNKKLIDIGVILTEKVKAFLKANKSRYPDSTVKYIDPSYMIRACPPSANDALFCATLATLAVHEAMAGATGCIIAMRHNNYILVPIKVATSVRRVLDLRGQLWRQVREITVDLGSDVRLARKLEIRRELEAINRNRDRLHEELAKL
Method in brief: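 Reaction: 0.1 M triethanolamine pH 8.0, 5 mM MgCl2, F6P 0.5 mM, ATP 0.1 mM, PFK 1.25 nM, 45 min RT. Read-out: ADP-Glo luminescence. Analysis: concentration-response fits, classed by r2 and efficacy.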

[14] = target: Transient receptor potential cation channel subfamily V member 1 (Homo sapiens) (UniProt Q8NER1); test: HTS Assay for Compounds that Act as Enhancers of the Vanilloid Receptor 1 (AID 488979); conditions: TRPV1-expressing cells, enhancer of channel activity; series mostly up to 41.7 µM
Method in brief: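 TRPV1-expressing cells loaded with Fluo-8 calcium dye; compounds added and calcium influx read kinetically for 3 min (agonist phase), then capsaicin at EC20 added and read 2 min more for enhancement. Fluorescence ex 480/em 520 nm.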

[15] = target: Thyrotropin receptor (Homo sapiens) (UniProt P16473); test: qHTS Assay for Antagonists of the Thyroid Stimulating Hormone Receptor (AID 488980); conditions: TSHR-expressing cells, cAMP antagonist read-out; series mostly up to 57.5 µM
Method in brief: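 TSHR-HEK293 cells; 70 uM RO 20-1724 PDE inhibitor; compound + EC80 TSH (4 nM final); anti-cAMP cryptate antibody/cAMP-d2 in lysis buffer, 30 min RT; HTRF 665/620 nm read.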

[16] = target: Galactokinase (Homo sapiens) (UniProt P51570); test: qHTS Validation Assay for Inhibitors of Human Galactokinase (GALK) (AID 493189); conditions: purified human GALK enzyme activity, qHTS 7-point titration; series mostly up to 57.5 µM
Method in brief: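 Luminescence from leftover ATP (Kinase-Glo Plus, 10 min) served as read-out after a 1 h room-temperature reaction of 5 nM GALK, 100 uM galactose and 35 uM ATP at pH8.0.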

[17] = Validation screen for small molecules that induce DNA re-replication in SW480 colon adenocarcinoma cells (AID 504364); conditions: DNA re-replication phenotype (high-content imaging); series mostly up to 46.1 µM
Method in brief: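 250 cells/well; compound pinned in; 48 hr, 37 C, 5% CO2; Hoechst added, 40 min; nuclear fluorescence imaged, 405 ex / 500-530 em; re-replication scored as increase in high-intensity nuclei.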

[18] = target: DNA dC->dU-editing enzyme APOBEC-3G (Homo sapiens) (UniProt Q9HC16); test: qHTS for inhibitors of Vif-A3G interactions: Validation (AID 588379); conditions: Vif-A3G protein interaction assay; series mostly up to 46.1 µM
Method in brief: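 HeLa cells stably expressing Vif and A3G-eYFP, 700 cells/well, incubated overnight at 37 deg C, then exposed to compound overnight at 37 deg C. Inhibition of Vif-mediated degradation read as increased yellow fluorescence (Ex 488/Em 500-530) by laser-scanning cytometry.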

CC(C)=CCOc1c2occc2cc2ccc(=O)oc12
inactive: Potency [1] | Potency [2] | Potency [3] | Potency [4] | Potency [5] | outcome [6] | Potency [7] | Potency [8] | outcome [9] | outcome [10] | Potency [11] | Potency [12]
0.848%: viability change [5]

CC1NCCOC1c1ccccc1 (stereo not drawn)
inactive: outcome [13] | Potency [11]

O=c1[nH]c2ccccc2n1CCCN1CCC(n2c(=O)[nH]c3cc(Cl)ccc32)CC1
active: Potency [4] 16.4 µM
inactive: outcome [14] | outcome [15] | Potency [1] | outcome [13] | Potency [3] | Potency [5] | outcome [6] | outcome [16] | Potency [17] | Potency [7] | Potency [8] | outcome [9] | outcome [10] | Potency [11]
-5.95%: viability change [5]

CC[C@@H](CO)NC(=O)[C@@H]1C=C2c3cccc4c3c(cn4C)C[C@H]2N(C)C1
inactive: Potency [1] | outcome [13] | Potency [3] | Potency [4] | Potency [5] | outcome [6] | Potency [8] | outcome [9] | outcome [10] | Potency [11]
-1.92%: viability change [5]

CCOC(=O)C1(c2ccccc2)CCN(CCC(C#N)(c2ccccc2)c2ccccc2)CC1
inactive: outcome [13]

CN(C)C(=O)C(CCN1CCC(O)(c2ccc(Cl)cc2)CC1)(c1ccccc1)c1ccccc1
inactive: Potency [3]

O=c1c(O)c(-c2ccc(O)c(O)c2)oc2cc(O)cc(O)c12
active: Potency [4] 20.6 µM | Potency [8] 7.57 µM

NP(N)(=O)NC(=O)c1ccc(F)cc1
inactive: outcome [18]

CC(C)NCC(O)c1ccc(O)c(O)c1 (stereo not drawn)
inactive: Potency [12]
